Screening data deposited in PubChem by National Center for Advancing Translational Sciences (NCATS).
Rows were chosen to be rich in hits. Some 19% of all compounds tested hit in one or more screens of this group.
DT40 TDP1 no CPT: qHTS for Inhibitors of human tyrosyl-DNA phosphodiesterase 1 (TDP1): qHTS in cells in absence of CPT. 420,000 tested, 15% active. Potency, µM (series often up to 46.2 µM), without a hit: at the highest dose activity change, negative = growth inhibition, actives largely listed as inhibitors. DT40 Tdp1-/- hTDP1 cells, no CPT, ATP luminescence, 48 h; also: potency is read from the fitted curve at half-maximal effect; nearly all actives have a fitted effect of over 55% in size
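Camptothecin absent (DMSO only). Human TDP1-complemented DT40 knockout cells, 400 cells/well, 37 °C for minimum 48 hr; ATP measured via CellTiter-Glo, 30 min dark incubation, luminescence.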
TDP1 cell CPT: DT40-hTDP1 cell growth loss with CPT; AID 686979; chicken DT40 Tdp1-/-;hTDP1 cells + 20 nM CPT, ATP luminescence, 48 h; 420,000 tested, 12% active; Potency, µM (highest dose often 46.2 µM), without a hit: at the top dose activity change, negative = growth inhibition, actives largely listed as inhibitors; also: potency is read from the fitted curve at half-maximal effect; nearly all actives have a fitted effect of over 55% in size
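Cell growth measured by CellTiter-Glo luminescence after a minimum 48 h, 37 C compound exposure with 20 nM CPT in Tdp1-knockout DT40 cells stably expressing hTDP1, seeded 400/well; qHTS titration format.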
IL-1B inflam inh: inhibitors of inflammasome signaling (IL-1 beta secretion) | 360,000 tested, 4.7% active | AID 743279 | THP-1 LPS/ATP IL-1B secretion, AlphaLISA, 16 h; hits give low values | activity change, % at 57.5 µM; in the data active = activity change below about -50%; inconclusive = mostly about -30% to -49%
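Secreted IL-1B measured by AlphaLISA bead assay after 16 h compound exposure of THP-1 cells; compounds (final up to 57.5 uM) added 1 h before LPS (250 ng/mL) and ATP (1.25 mM) stimulation; lower signal means less secretion.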
HT1080-NT tox: kills 2HG-producing HT-1080-NT fibrosarcoma cells | HT-1080-NT fibrosarcoma viability, CellTiter-Glo ATP luminescence, 48 h | Potency, µM (titrated, usually from 46.1 µM), inactives show at the top dose activity, negative = less viability, actives largely listed as cytotoxic | 360,000 tested, 1.6% active | AID 686970;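 also: NT is the 2HG producing partner of a matched IDH1 knockdown line; potency is read from the fitted curve at half-maximal effect; 0% = DMSO-treated cells and -100% = media-only wells without cells; nearly all actives have a fitted effect of over 55% in size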
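Viability by CellTiter-Glo luminescence after 48 h compound exposure at 37C of HT-1080-NT cells (750/well, RPMI, 5% FBS). % activity scaled between DMSO wells and medium-only wells, then curve-fitted and categorized by curve class.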
HT1080 IDH1KD tx: HT-1080 IDH1 knockdown cell toxicity (counter line) | HT-1080 IDH1 knockdown viability, ATP luminescence, 48 h | Potency, µM (highest dose often 46.1 µM), inactives show at the top dose activity, negative = toxicity, most hits filed as cytotoxic | 360,000 tested, 2% active | AID 686971;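 also: potency is read from the fitted curve at half-maximal effect; 0% = DMSO wells and -100% = cell-free medium wells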
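Assay cells: HT-1080 with IDH1 knockdown, 750 per well, RPMI/5% FBS. Exposure: 48 h at 37 °C following 2 h pre-incubation. Read: CellTiter-Glo luminescence; fitted concentration-response, curve class assigned.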
* = called active by the depositor; u = inconclusive; x = no result shown; [ ] = another dose, or the depositor's remark. Unless noted, calls follow the shape of the dose curve; as a rule, active = well fitted curve in the direction sought with a large enough effect; inconclusive = small, poorly fitted or top-dose-only effect, or another doubt; inactive = no such curve, though single readings can be large; an effect the other way counts as inactive or inconclusive. Unless noted, % is scaled to controls: 0 for no effect and ±100 for the full control effect.

SMILES	DT40 TDP1 no CPT	TDP1 cell CPT	IL-1B inflam inh	HT1080-NT tox	HT1080 IDH1KD tx
O=C(COC(=O)C1CCN(/C=C/C(=O)C(F)(F)F)CC1)Nc1cccc(F)c1	-22%	4%	28	0%	10%
CCN(CC)CCCNc1oc(-c2cccc(Cl)c2)nc1C#N	23µM*	u	-9	-2%[9.24 µM]	u
Cc1cccc(C(=O)n2cnnc2N)c1	-28%	-11%	-2	11%	8%
Cc1csc(NC(=O)CSc2nnc(Cn3c(=O)sc4ccccc43)n2-c2ccccc2)n1	-100%	7.3µM*	u	-2%	-7%
O=C(COc1ccc2c(-c3ccccc3)cc(=O)oc2c1)NCCCn1ccnc1	u	18µM*	-15	-5%	1%
Cc1ccc(CNC(=O)c2ccc3c(=O)n4c(-c5ccc(C)cc5)csc4nc3c2)cc1	9.2µM*	7.3µM*	18	1%	2%
Cc1ccc(S(=O)(=O)N2C[C@H]3C(=O)C[C@@H](c4ccccc4)N(S(=O)(=O)c4ccc(C)cc4)[C@H]3C[C@H]2c2cccs2)cc1	u	-2%	-10	16%	25%
Cn1[nH]c(-c2ccccc2)c(/C=N/O)c1=O	16µM*	u	0	1%	16%
Cc1ccc(-c2c[n+](Cc3ccc(Cl)cc3)c3n2CCC3)cc1	3.7µM*	4.1µM*	-85*	u	u
CCc1ccc(-n2c(=O)c3sc4ccccc4c3n(CC(=O)NC3CCCCC3)c2=O)cc1	u	3%	x	x	x
O=C(NCCC1=CCCCC1)c1c(O)nc2ccccn2c1=O	15µM*	12µM*	57	u	-25%
CCCCN1CC(c2nc3ccccc3n2CCCCOc2ccccc2C)CC1=O (centres undefined)	5.8µM*	7.3µM*	x	x	x
CCC(C(=O)NCc1cccc(C)c1)n1nc(C)c2c(C)n(-c3ccccc3)nc2c1=O (centres undefined)	u	u	3	-8%	-4%
Cc1ccccc1OCC(=O)Nc1ccc(OCc2cc(=O)n3ccccc3n2)cc1	-4%	25%	x	x	x
Cc1cc(-c2ccc(S(=O)(=O)NCc3ccc(Cl)cc3)cc2)on1	u	u	5	-2%	5%
Cc1ccc(C2=C(O)c3ccccc3C(=O)C2=O)cc1	-11%	-29%	11	0%	-20%
O=c1c2ccccc2nc(SCc2cccc(F)c2)n1-c1cccc(S(=O)(=O)N2CCCC2)c1	18µM*	12µM*	0	3%	8%
CC(C)(C)Nc1nc2cc([N+](=O)[O-])ccc2o1	-23%	-17%	4	2%	15%
OC[C@@H]1CN(Cc2ccccc2)C[C@H](n2cnc3c(NC4CC4)ncnc32)O1	-28%	-14%	-10	13%	21%
CCOc1ccc(C(=O)/C=C/Nc2ccc(S(=O)(=O)N=C(N)N)cc2)cc1	-14%	u	4	u	18µM*
COCCNC(=O)C1CCCN(Cc2cccc(C#N)c2)CC1 (centres undefined)	4%	5%	38	20%	u
Cc1cccc(-c2nc(SCC(=O)Nc3ccc4c(c3)OCO4)c(-c3ccccc3)[nH]2)c1	u	21µM*	x	x	x
O=[N+]([O-])c1ccc(O)c(-c2nn[nH]n2)c1	u	18µM*	7	5%	13%
Cc1nn(-c2ccccc2)c(Cl)c1C(=O)NCCCCNC(=O)c1c(C)nn(-c2ccccc2)c1Cl	-5%	4%	-14	1%	1%
COc1cccc(NS(=O)(=O)c2ccc3c(c2)[C@H]2C=CC[C@H]2[C@@H](c2ccccc2Cl)N3)c1	4.6µM*	8.2µM*	x	x	x
CCCCN(CC)Cc1c(O)ccc2c(-c3ccccc3)cc(=O)oc12	u	u	-27	-1%	-3%
